Sequences and labels used below:
B1: VH:VL chains; a variant is named by its letters at X, in order (parent)
chain 1: QVQLVQSGAEVKKPGASVKVSCKASGYTFTDYXMHWVRQAPGQGLEWMGXVNPNXXXTTYNQKFEGRVTMTTDTSTSTAYMELRSLRSDDTAVYYCARXNXLDXWGQGTTVTVSS
chain 2: DIQMTQSPSSLSASVGDRVTITCSVSSSVSSIYLHWYQQKPGKAPKLLIYSTSNLASGVPSRFSGSGSGTDFTLTISSLQPEDFATYYCQVYSGYPLTFGGGTKVEIK

Our source for the antigen binding call values is the emibetuzumab library of Makowski et al. (2022).

The list shows a part of the results. How many sequences the whole screen found active is unknown.

In this experiment the parent is B1. Put plainly: yeast display scFab, FACS + sequencing. The note with it: with MET. Summed up: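 Round-3 sorted and input populations from a heavy-chain CDR mutant scFab yeast library were deep sequenced in two replicates. Sorting used FACS on cells labelled for 3 h at room temperature with 1 nM HGFR-Fc and anti-Myc in PBSB with 1% milk, keeping the top 50% antigen-positive cells. Any sequence seen in both antigen-positive samples was called a binder, while one seen only in the input was called a non-binder.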
Take FKGEGDSA: the antigen binding call was “no binding”. Then YRGKGSAA, with “binds”. Regarding VKGKGSAA, the antigen binding call is recorded as “binds”. As to YAEGASSF, the antigen binding call was “no binding”.

Turning to YRERGSSF, the antigen binding call is on record as “binds”. Consider VRARGSSF, for which the antigen binding call was “binds”. Turning to VTAESSSF, the antigen binding call is given as “no binding”. Then VRAGGDSF, with “no binding”; and VRERGDWF, with “no binding”. Next, VRERGSSF: “binds”; AETAGAAA: “no binding”. For DAATAYGS, the antigen binding call is reported as “no binding”. FATKGFGD: the antigen binding call was “no binding”. In the case of FRGTGSGD, the antigen binding call is on record as “no binding”. FRTKGSGD: the antigen binding call is “binds”. For the variant FATRASGD, the antigen binding call is “no binding”. Regarding FRGKGSGD, the antigen binding call was “binds”.

Take VEEEGDGV: the antigen binding call is “no binding”. Next, YAGTGFWV: “no binding”; DEGGTDAV: “no binding”.

YKGKGSAV: the antigen binding call was “binds”. On to YKGRASAV, for which the antigen binding call is given as “no binding”. Regarding FRGKGAAV, the antigen binding call was “binds”. FREGSASV: the antigen binding call is listed as “no binding”. Next, FKGKGAAF: “no binding”; FKGKGAVV: “binds”.

With FRGKGASV, the antigen binding call was “binds”. Turning to FREEGFSV, the antigen binding call is “no binding”. Next, DATGGSGD: “no binding”. With FKATTVVD chain 1 S88F, the antigen binding call is “no binding”. With FRGKGSAV, the antigen binding call is “binds”.

As to FKGKGAAV, the antigen binding call is recorded as “binds”. As to YRGKGSAV, the antigen binding call is on record as “binds”. Regarding AKGKGAAV, the antigen binding call is reported as “no binding”.

For the variant DKGGGFAV, the antigen binding call is listed as “no binding”. In the case of VKGKGDAV, the antigen binding call is “no binding”. As to FKGRGAAS, the antigen binding call was “binds”. Consider YEGGGSAV, for which the antigen binding call is on record as “no binding”. For the variant YKGGGSAV, the antigen binding call was “binds”.

As for DAGGADAV, the antigen binding call is recorded as “no binding”.

In the case of DEGGTDWY, the antigen binding call is reported as “no binding”. Next, YKRGDAGY: “binds”.

YKRRDAVY: the antigen binding call is reported as “no binding”. YKRESAGY: the antigen binding call is listed as “binds”. Consider YTRGAAGY, for which the antigen binding call is “no binding”.

Turning to YARETDVV, the antigen binding call was “no binding”.

With DGARNAGV, the antigen binding call was “no binding”.

Take VTGTGSSA: the antigen binding call is reported as “no binding”.

With FRKGGAGS, the antigen binding call was “binds”.

Turning to YRKGGFSS, the antigen binding call is “no binding”. On to YRKGGAAS, for which the antigen binding call is “binds”. Turning to FRKRSFSS, the antigen binding call is listed as “no binding”. Next, YRKGGAGS: “binds”; YETGAAAA: “no binding”. For the variant YRRGAAAA, the antigen binding call is recorded as “binds”. Then DREEGAVA, with “no binding”. With ARRGSDVA, the antigen binding call is “no binding”. As for YRRGSAVA, the antigen binding call is “binds”. As to YRRGGAAA, the antigen binding call is listed as “binds”. Then YRTEGAVA, with “binds”; and YTRGADGA, with “no binding”; and DETGGDWF, with “no binding”.

Consider VEEEGDWV, for which the antigen binding call was “no binding”. Then VTGTGDWF, with “no binding”; and YRRGGAVA, with “binds”.

YREKAAWA: the antigen binding call is reported as “no binding”. Consider YRRGAAWA, for which the antigen binding call is “binds”. Turning to YTRGADWA, the antigen binding call is listed as “no binding”. Turning to YRRGGAWA, the antigen binding call is recorded as “binds”.

As for YRRGSAWA, the antigen binding call was “binds”. As to DEGGDDAA, the antigen binding call is on record as “no binding”. Next, VKGRADSA: “no binding”; VEKTGVGA: “no binding”; DRAGDAAA: “no binding”. Take YEAGTAVA: the antigen binding call is “no binding”. For YRAESAAA, the antigen binding call is “binds”.

Take YRAGSAAA: the antigen binding call was “binds”. As to YRAGTAAA, the antigen binding call is given as “binds”. As for YAAKTAAA, the antigen binding call is “no binding”. Regarding YRAKGAAA, the antigen binding call was “binds”. As to VAEGGYAV, the antigen binding call was “no binding”. Take VTAEDFGV: the antigen binding call was “no binding”. Then AARADAVA, with “no binding”. Consider DGGKNDLA, for which the antigen binding call is given as “no binding”.

Consider VKEKGYLV, for which the antigen binding call is “no binding”. On to VEGRGDVF, for which the antigen binding call was “no binding”. For YAGRGDWF, the antigen binding call was “no binding”.

As for VTGRGDVF, the antigen binding call is “no binding”.

As to VKEKGDSA, the antigen binding call was “no binding”. For the variant VKGRGDSF, the antigen binding call is listed as “no binding”. For VKEKGSLF, the antigen binding call is recorded as “binds”. As to VKGRGSSF, the antigen binding call was “binds”.

In the case of YGGRGSWV, the antigen binding call is reported as “no binding”.

Consider VKGRGSVF, for which the antigen binding call is recorded as “binds”.

Take DKGRGSSA: the antigen binding call is “no binding”. Consider YKGRGSWF, for which the antigen binding call is “binds”.

Consider VTTRADVV, for which the antigen binding call is given as “no binding”. Then YTGGADAV, with “no binding”.

YKGRGALF: the antigen binding call is on record as “binds”. Then DGARGALF, with “no binding”; and YKARSALF, with “binds”.

In the case of YKGRGSLF, the antigen binding call is on record as “binds”. For the variant VKGRASGF, the antigen binding call is recorded as “no binding”. Then VKGRGSLF, with “binds”. DAGGADWA: the antigen binding call is “no binding”.

As to SARTDFWF chain 1 K19N, the antigen binding call was “no binding”.

ATKTAFVS chain 1 M34I: the antigen binding call is “no binding”.

On to SEAGDAVV, for which the antigen binding call is on record as “no binding”. Regarding VTTRADVY, the antigen binding call is on record as “no binding”.

As for FRGESAGS, the antigen binding call was “binds”. Take FKGEGAGV: the antigen binding call is “no binding”. With FRGESAGV, the antigen binding call is reported as “binds”. Regarding DAKENDVF, the antigen binding call was “no binding”.

For the variant VEGTSDLS, the antigen binding call is “no binding”. For the variant YRKGGSGA, the antigen binding call is reported as “binds”.

Take YRTGGSGA: the antigen binding call was “binds”. Then YTTGGDGA, with “no binding”; and YRRKGSGA, with “binds”. With FARKGSGA, the antigen binding call was “no binding”. For YAKADSGA, the antigen binding call is on record as “no binding”. As to YRKGSSGA, the antigen binding call is “binds”.

Consider YTKRSSGA, for which the antigen binding call is given as “no binding”. Regarding VKTGGAGA, the antigen binding call is listed as “no binding”. Next, DATGGSGA: “no binding”; YKTGGSGA: “binds”; YRGKASWD: “binds”.

With DAGTGSWD, the antigen binding call is recorded as “no binding”. On to YRGRSSWD, for which the antigen binding call is given as “binds”. Next, YRGRDSWD: “binds”; VTTKSSSA: “no binding”; ATATADWA: “no binding”. Take DKRKGVAF: the antigen binding call was “no binding”. With VRAEGSSV, the antigen binding call is “binds”. Take VETEGSSV: the antigen binding call is listed as “no binding”. Then VTGTASSV, with “no binding”; and VTEEGSSV, with “no binding”; and VRTEDDWV, with “no binding”. Then VRAGDSSV, with “binds”; and VKGRASSV, with “no binding”; and VEAGDSWV, with “no binding”. Consider VRRKSSSV, for which the antigen binding call was “binds”.

In the case of VRTEDSSV, the antigen binding call was “binds”. Consider VRAGDDGV, for which the antigen binding call is reported as “no binding”. Next, VRTEDFGV: “no binding”; VETEGDGV: “no binding”; ATGANAGD: “no binding”. Consider AETGASLS, for which the antigen binding call is given as “no binding”. Then DTKAADWV, with “no binding”.

Take SGRGNALD: the antigen binding call is recorded as “no binding”.

Consider DRRRGALD, for which the antigen binding call was “binds”. As for DATGGALD, the antigen binding call was “no binding”.

On to SRRRGALD, for which the antigen binding call is “binds”. With SAREGALD, the antigen binding call is on record as “no binding”. DREGGVSD: the antigen binding call is on record as “no binding”.

VTATADWA: the antigen binding call is on record as “no binding”.

In the case of VKGRADWD, the antigen binding call was “no binding”.

In the case of SEEEGAGD, the antigen binding call is “no binding”. Then VAGTGDGV, with “no binding”; and YRRKDALA, with “binds”; and YRGKDALA, with “binds”. Next, YAKRDALA: “no binding”; YRAKDALA: “binds”; VRRKDFLA: “no binding”. Turning to DTTGSDWV, the antigen binding call is “no binding”. For the variant VAGTGDVY, the antigen binding call is listed as “no binding”. As for VKGRSVGY, the antigen binding call is listed as “no binding”. Take YRGRDVGY: the antigen binding call is listed as “no binding”. Then YRGRGVGY, with “binds”; and VRGRGVGY, with “binds”; and VTGEDDWY, with “no binding”. Regarding DTKAADVA, the antigen binding call is on record as “no binding”. On to SEARSDGY, for which the antigen binding call is listed as “no binding”. In the case of YKGRGYAD, the antigen binding call was “no binding”. Then YKGKGFGD, with “no binding”; and YKGADFGD, with “no binding”; and SAGRGYGD, with “no binding”.

On to YKGRGFGD, for which the antigen binding call is reported as “binds”.

Turning to YKGRGDGD, the antigen binding call was “binds”.

Consider YGGRGDAD, for which the antigen binding call was “no binding”. Consider YKGRGYGD, for which the antigen binding call is “binds”. Take YAGRGDAD: the antigen binding call is reported as “no binding”.

With YKGRGDAD, the antigen binding call is “binds”. For the variant YEGGGDVA, the antigen binding call is “no binding”. For VGAEGVWS chain 1 G66S, the antigen binding call is given as “no binding”. As for VEGGGDVD, the antigen binding call is given as “no binding”.

With VAGAGDSV, the antigen binding call is “no binding”. Next, YAGRGVGD: “no binding”; YKGKGDGD: “binds”. In the case of VKTGGDGD, the antigen binding call is “no binding”. For the variant YKGRGVGD, the antigen binding call was “binds”. On to YAGRGDLD, for which the antigen binding call was “binds”. For the variant YAGRGDLV, the antigen binding call is given as “no binding”.

Turning to YAGRGDVD, the antigen binding call is “no binding”. In the case of VEEEDYSS, the antigen binding call was “no binding”. Consider FRARSAAA, for which the antigen binding call is “binds”. In the case of FAAKTAAA, the antigen binding call was “no binding”. As to FRKGGAAA, the antigen binding call is “binds”.

As to FRAGGAAA, the antigen binding call was “binds”.

For YRGGSAGA, the antigen binding call is given as “binds”.

As for YRGRSAGA, the antigen binding call is recorded as “binds”. Consider DRGRDAGA, for which the antigen binding call was “no binding”.

With VKGRGSWY, the antigen binding call is “binds”.

Consider VKGRADWY, for which the antigen binding call was “no binding”.

VKGRGAWY: the antigen binding call is reported as “binds”. On to VKGRGFWY, for which the antigen binding call is “no binding”. Then VKTGGAWY, with “no binding”. Take VAAAGAAV: the antigen binding call is given as “no binding”.

Regarding DKKEDSAD, the antigen binding call was “no binding”. As for YKTRGSLD, the antigen binding call is recorded as “binds”. Then DKEGGSAD, with “no binding”; and YKTRSSAD, with “binds”; and YKTRGSAD, with “binds”.

For the variant DKTGDSAD, the antigen binding call is on record as “binds”.
